Screening data from PubChem.
Compounds with a hit are over-represented: about 3.2% of the library has one in this group of screens.
GLP-1R agonist: agonists of human GLP-1 receptor. P43220. HEK293 GLP-1R CRE-luciferase, luminescence, 4-6 h; cells express a hypersensitive GLP-1R form. Potency, µM (top dose mostly 45.6 µM), most hits filed as activators. 0.007% of 380,000 active. AID 624172
Target sequence (P43220 whole entry, looked up): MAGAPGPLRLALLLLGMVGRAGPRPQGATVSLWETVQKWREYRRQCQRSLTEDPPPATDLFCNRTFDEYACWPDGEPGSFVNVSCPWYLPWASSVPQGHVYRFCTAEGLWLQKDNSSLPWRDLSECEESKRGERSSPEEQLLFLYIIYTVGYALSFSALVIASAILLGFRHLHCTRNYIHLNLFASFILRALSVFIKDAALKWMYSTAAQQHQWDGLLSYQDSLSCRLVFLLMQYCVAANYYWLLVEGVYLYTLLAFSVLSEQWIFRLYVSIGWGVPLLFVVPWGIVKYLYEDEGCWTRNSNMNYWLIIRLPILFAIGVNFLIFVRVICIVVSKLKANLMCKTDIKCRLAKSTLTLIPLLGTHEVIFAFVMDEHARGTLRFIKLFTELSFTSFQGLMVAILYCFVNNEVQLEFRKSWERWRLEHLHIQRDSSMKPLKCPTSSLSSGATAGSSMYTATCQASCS
GLP1R inv ag: inverse agonists of human GLP-1 receptor. Potency, µM (highest dose often 38.3 µM), actives largely listed as inhibitors. HEK293 GLP-1R CRE-luciferase, luminescence, 24 h; GLP-1R form is constitutively active. P43220. 1.6% of 410,000 active; further: nearly all actives have a fitted effect of over 55% in size
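Seeding at 200 cells/uL, 12 h culture, 24 hr compound treatment, then luciferase reagent and a luminescence read; cells are HEK293 stably expressing a constitutively active GLP-1R plus cAMP-responsive luciferase.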
HEK293 tox: cytotoxic in the GLP-1 receptor inverse agonist counter-screen; 0.13% of 410,000 active; HEK293 cAMP-luciferase reporter cells, luminescence, 24 h; AID 624418; Potency, µM (titrated, usually from 38.3 µM), actives largely listed as inhibitors;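 further: loss of luciferase light is scored as toxicity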
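Cells in DMEM/10% Nu serum/1% pen-strep, 1536-well format. Pre-incubated 12 h, dosed with 23 nL compound, incubated a further 24 h. Luciferase detection, 12 min at room temp, luminescence.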
ClpP mod: qHTS Assay for Activators of ClpP | ATP-dependent Clp protease proteolytic subunit (Bacillus subtilis (strain 168)), P80244 | AID 651965, 2013 | purified B. subtilis ClpP, FRET peptide cleavage, 20 min | Potency, µM (doses to about 57.5 µM) | 1.9% of 340,000 active; active means well fitted falling curve with a large enough effect; inconclusive means small, poorly fitted or top-dose-only effect; inactive means no such curve, though single readings can be large or run the other way; further: the source files actives as falling curves though it sought activators and does not explain the sign; nearly all actives have a fitted effect of over 65% in size
Target sequence (P80244 whole entry, looked up): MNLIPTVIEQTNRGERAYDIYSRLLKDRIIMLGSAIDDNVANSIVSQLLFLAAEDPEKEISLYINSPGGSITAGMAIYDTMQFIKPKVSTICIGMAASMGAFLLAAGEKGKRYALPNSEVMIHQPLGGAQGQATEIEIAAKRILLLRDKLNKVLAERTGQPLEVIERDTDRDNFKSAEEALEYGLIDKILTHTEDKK
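Buffer: 100 mM Tris/HCl pH8, 100 mM KCl, 0.05% low protease BSA, 2.5% glycerol, 0.01% Tween-20. ClpP 10 microg/mL final; 20 min RT; delta FRET normalized to ADEP and DMSO controls.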
Each line names hits and unclear results; the compound was inactive in the other large screens. Unless noted, the call rests on the fitted dose curve; in most records, active means well fitted curve in the direction sought with a large enough effect; inconclusive means small, poorly fitted or top-dose-only effect, or another doubt; inactive means no such curve, though single readings can be large; an effect the other way counts as inactive or inconclusive.

COc1ccc(-c2nc(CNC(=O)Nc3ccccc3)c(C)o2)c(OC)c1	none (no result: GLP-1R agonist)
COCc1c(Br)c(C)[nH]c(=O)c1C#N	ClpP mod 14µM
Cc1cc(Nc2cccc(Cl)c2)nc2ccc(NC(=O)c3cccnc3)cc12	GLP1R inv ag inconclusive, HEK293 tox inconclusive
Cn1cc(CNCc2cn(C)nc2-c2ccc(C3CCCCC3)cc2)cn1	GLP1R inv ag 7.9µM (no result: ClpP mod)
CCN(CC)CC(=O)Nc1sc(C)cc1C(=O)c1ccccc1	GLP1R inv ag inconclusive
CCOC(=O)c1noc2ncn(CC(=O)Nc3ccc(F)cc3Cl)c(=O)c12	none
Cc1ccc(C(CNC(=O)Nc2ccc(Cl)cc2)N2CCN(C)CC2)cc1 (centres undefined)	GLP1R inv ag 8.9µM
Cc1onc(-c2ccccc2Cl)c1C(=O)NC(=S)Nc1ccc(C(C)C)cc1	GLP1R inv ag 4µM
Cc1ccc(S(=O)(=O)N2CCN(C(=O)c3cc(-c4ccc(Br)cc4)n[nH]3)CC2)c(C)c1	none (no result: GLP-1R agonist)
Cc1ccc(N(Cc2ccccc2)C(=O)c2ccc(Cl)c(S(=O)(=O)N3CCOCC3)c2)cc1	GLP1R inv ag 11.2µM
CCCSc1nc(N)nc(-c2cccs2)c1C#N	ClpP mod 25µM
COc1ccc(NC(=O)CN2CCCN(S(=O)(=O)c3ccc(F)cc3)CC2)cc1	none
O=C1CC(N(CCc2ccccc2)C(=S)Nc2ccccc2)C(=O)N1c1ccc(F)cc1 (centres undefined)	GLP1R inv ag 4.47µM, HEK293 tox inconclusive
CN(c1cccc(NC(=O)CN2C(=O)c3ccccc3S2(=O)=O)c1)S(C)(=O)=O	GLP1R inv ag inconclusive, ClpP mod 28µM
Cc1ccc(OC(C)C(=O)N2CCN(CCc3ccccn3)CC2)cc1C (centres undefined)	none (no result: GLP-1R agonist)
COc1cc(N(C)C)ccc1C=c1c2ccccc2n2c1cc(-c1ccccc1)[n+]2C	GLP1R inv ag 8.91µM, HEK293 tox 12.6µM
COc1ccc(-n2c(=O)c3ccccc3n(CC(=O)Nc3cccc(OC)c3)c2=O)cc1	none
COc1ccc(N2CCN(C(CNC(=O)CC(C)C)c3ccc4c(c3)OCO4)CC2)cc1 (centres undefined)	none (no result: GLP-1R agonist)
COc1cccc(-c2nnc(-c3ccco3)o2)c1	none
O=C(NCCOCCn1c(=O)oc2ccccc21)Nc1ccc(F)cc1	none (no result: GLP-1R agonist)
CCN(CC(=O)NCc1ccc(F)cc1)C(=O)Cc1ccc(OC)cc1	ClpP mod 15.8µM
COc1ccc(-c2[nH]c(-c3ccc(O)cc3)nc2-c2ccccc2)cc1	GLP1R inv ag inconclusive, ClpP mod 7.9µM (no result: GLP-1R agonist)
Cc1[nH]nc2c1C(c1ccsc1C)C(C#N)=C(N)O2 (centres undefined)	none
Cc1cccc(C(=O)N2CCc3cc(CNS(=O)(=O)c4ccc(F)c(Cl)c4)ccc32)c1	none (no result: GLP-1R agonist)
O=C(Nc1ccc(Nc2ccccc2)cc1)c1ccc(Cl)cc1Cl	GLP1R inv ag 8.91µM (no result: ClpP mod)
Cc1ccc(NC(=O)c2ccc(Cl)c(NC(=O)c3cccs3)c2)cc1	GLP1R inv ag 10µM
CC1(C)Cc2cccc(OCC(=O)N3CCN(c4cccc(Cl)c4)CC3)c2O1	GLP1R inv ag inconclusive, ClpP mod 25.1µM
CCOC(=O)c1cc(-c2ccc(F)cc2)n(CC(=O)NC2CCCCCC2)c1C	none (no result: GLP-1R agonist)
Cc1cccc(-c2nnn3c2nc(NCc2ccc4c(c2)OCO4)c2ccccc23)c1	ClpP mod inconclusive
Cc1nc2nc(CNC(=O)c3cccc(F)c3)nn2c(C)c1CCC(=O)Nc1ccc(F)cc1	none (no result: GLP-1R agonist)
Cc1ccc(Nc2cc(C)c3c(O)cccc3n2)cc1C	GLP1R inv ag inconclusive, ClpP mod inconclusive
COc1cccc(C2OC(=O)c3ccccc3N2C(C)=O)c1OC(C)=O (centres undefined)	none
CO[C@H]1[C@@H](O)[C@H](N)[C@@H](O[C@H]2O[C@@H]([C@H](C)N)CC[C@H]2N)[C@H](O)[C@@H]1N(C)C(=O)CN	none (no result: GLP1R inv ag, HEK293 tox, ClpP mod)
Cc1cc2c(cc3c(SCC(=O)Nc4cccc(Cl)c4C)nnc(C)n32)o1	none (no result: GLP-1R agonist)
O=C(CN1C(=O)COc2ccc(S(=O)(=O)N3CCCCC3)cc21)NCc1ccc(Cl)cc1	GLP1R inv ag 10µM
O=C1[C@@H]2Cc3c([nH]c4ccccc34)C(c3ccccc3)N2C(=O)CN1CCO (some centres undefined)	GLP1R inv ag inconclusive
CCOc1cc(C(=S)N2CCOCC2)ccc1OC(=O)/C=C/c1ccc(OC)c(OC)c1	ClpP mod 25µM
Cc1nnsc1-c1nc2ccccc2n1C(CCc1ccccc1)c1nc2ccccc2[nH]1 (centres undefined)	GLP1R inv ag 11.2µM (no result: GLP-1R agonist)
CCOc1ccc(-n2c(C)nc3cc(C(=O)NCCCN4CCOCC4)ccc32)cc1	ClpP mod 32µM
O=C(NCCCN1CCC(Cc2ccccc2)CC1)c1ccc(CS(=O)c2ccccc2Cl)o1 (centres undefined)	GLP1R inv ag inconclusive
Clc1ccc(-c2nc(CSc3ccccn3)cs2)cc1	GLP1R inv ag inconclusive
COc1cc2[nH]c(=O)n(CCCCCC(=O)NC3CCCC3)c(=O)c2cc1OC	none (no result: ClpP mod)
CCN(CC)c1ccc(C2C(C(=O)Nc3ccccn3)=C(C)NC3=C2C(=O)CC(C)(C)C3)cc1 (centres undefined)	GLP1R inv ag inconclusive
COc1ccc(CC(=O)Nc2ccc3c(c2)C(=O)N(CCC(=O)O)C3=O)cc1	none
COc1ccccc1OCC(=O)N1CCC2(CC1)CC(=O)c1ccccc1O2	ClpP mod 22µM
NC(=O)C1CCN(C(=O)COc2ccc3ccccc3c2Br)CC1	ClpP mod inconclusive
Cc1ccn2c(CC(C)(C)C)c(-c3ccc(F)cc3)nc2c1	GLP1R inv ag 7.1µM
CCOc1ccccc1CN1CCc2nc(N3CCN(c4ccccc4F)CC3)ncc2C1	GLP1R inv ag 10µM, ClpP mod inconclusive (no result: GLP-1R agonist)
COc1ccccc1C(C[N+](=O)[O-])c1c(N)n(C)c(=O)n(C)c1=O (centres undefined)	GLP1R inv ag 2.82µM, HEK293 tox inconclusive
CC(C)c1ccc(S(=O)(=O)c2nnn3c2nc(N2CCOCC2)c2sccc23)cc1	none (no result: GLP-1R agonist)
CC1Cc2ccccc2C[N+]1(C)CC(=O)c1ccc(I)cc1 (centres undefined)	none (no result: GLP-1R agonist, GLP1R inv ag, HEK293 tox)
CCN(CC(=O)NCc1cccs1)C(=O)c1ccc(S(=O)(=O)N(C)c2ccccc2)cc1	ClpP mod 22µM
CCN(c1ccccc1)S(=O)(=O)c1ccc(NC(=O)c2cc(=O)c3cc(C)cc(C)c3o2)cc1	none (no result: GLP-1R agonist)
NC(N)=N/N=C(\N=Nc1ccccc1)c1cccc2cccnc12	none
COc1ccc2c(COC(=O)[C@@H]3CCCN3S(=O)(=O)c3ccc(Cl)cc3)cc(=O)oc2c1	ClpP mod 25µM
O=C(CCN=C1NS(=O)(=O)c2ccccc21)OCc1nnc(-c2ccc([N+](=O)[O-])cc2)o1	ClpP mod 28µM
O=C(CNC(=O)c1ccc(F)cc1)OCc1cc(=O)n2nc(C3CCCCC3)sc2n1	none (no result: GLP-1R agonist)
Cc1cccc(NNC(=S)Nc2c(C)cccc2C)c1	GLP1R inv ag 3.16µM, HEK293 tox inconclusive (no result: ClpP mod)
O=C(NCCc1ccccc1)c1cc(-c2ccccc2)nc2n[nH]c(-c3ccccc3)c12	GLP1R inv ag inconclusive, ClpP mod 28.2µM (no result: GLP-1R agonist)
